Screening data (PubChem BioAssay)
GDH-TPI counter: GDH-TPI coupled enzyme inhibition counter-screen; GDH-TPI coupled enzyme counterscreen, NADH absorbance; inhibition, % at 4.8 µM; actives 1.2% (n = 360,000); AID 588335;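 also: 0% = DMSO wells and 100% = wells lacking the enzyme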
Mtb bLac sens: beta-lactam sensitization of Mtb H37Rv | M. tuberculosis H37Rv growth with meropenem, percent inhibition | inhibition, % at 25 µM | actives 0.27% (n = 330,000) | AID 434955; call rule not given here;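 also: growth measured after seven days incubation then overnight dye step; 0% = bacteria only wells and 100% = bacteria with antibiotic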
CCHF vOTU inh: blocks the CCHF virus ovarian tumor domain protease; CCHFV vOTU protease, Pep-AMC fluorescence; inhibition, % at 11.5 µM; actives 0.55% (n = 370,000); also: 0% = vehicle wells with enzyme and 100% = no enzyme wells
FBA Mtb inh: inhibitors of M. tuberculosis fructose-bisphosphate aldolase; inhibition, % at 1 µM; purified M. tuberculosis FBA, fluorescence read-out; P9WQA3; actives 2.3% (n = 360,000); in the data active = inhibition above about 27%;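 also: 0% = vehicle and 100% = reference inhibitor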
Target sequence (P9WQA3 whole entry, looked up): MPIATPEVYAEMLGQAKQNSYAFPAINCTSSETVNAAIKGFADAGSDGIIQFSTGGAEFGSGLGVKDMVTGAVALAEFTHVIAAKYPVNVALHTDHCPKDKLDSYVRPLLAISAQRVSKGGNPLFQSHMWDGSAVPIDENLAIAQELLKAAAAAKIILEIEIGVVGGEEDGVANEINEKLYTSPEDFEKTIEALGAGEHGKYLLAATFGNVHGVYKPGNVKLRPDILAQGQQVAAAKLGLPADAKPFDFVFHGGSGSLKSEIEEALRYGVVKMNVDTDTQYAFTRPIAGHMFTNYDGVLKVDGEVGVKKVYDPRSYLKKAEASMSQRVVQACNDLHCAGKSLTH
MazF activator: activators of E. coli MazEF toxin-antitoxin RNase | actives 0.32% (n = 350,000) | P0AE70 | activation, % at 20 µM | FAM/BHQ RNA-DNA oligo cleavage fluorescence, 5 h; in the data active = activation above about 50%
Target sequence (P0AE70 whole entry, looked up): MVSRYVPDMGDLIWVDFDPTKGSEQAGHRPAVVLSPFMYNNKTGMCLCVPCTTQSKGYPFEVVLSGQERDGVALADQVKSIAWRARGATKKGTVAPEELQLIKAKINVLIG
* hit, by the source's call; / = no result given; + = active, no number. Most compounds without a hit are left out; they make up all but 4% or so of the library. Rule as the data show it, unless noted: active = inhibition above about 30%; inactive = the rest.

SMILES	GDH-TPI counter	Mtb bLac sens	CCHF vOTU inh	FBA Mtb inh	MazF activator
N#Cc1cccc(Cn2ccc3ccc(-c4ccc5ccn(Cc6cccc(C#N)c6)c5c4)cc32)c1	/	/	1	/	/
Cc1[nH]ccc2c1[nH]c1cc(=O)ccc12	7	1	-180	167*	1
O=S1(=O)c2ccc(N3CCN(Cc4ccccc4F)CC3)cc2Oc2ccccc2CN1Cc1cn(Cc2cccc(C(F)(F)F)c2)nn1	/	/	12	/	/
CCc1ccccc1NC(=O)NNC(=O)c1ccc2ccccc2c1O	3	-5	-10	8	-1
Oc1cc(O)cc(/C=C/c2ccc(O)c(O)c2)c1	17	6	-5	9	118*
C[C@@H]1CNC(=O)c2c(C(=O)N3CCN(c4ccccc4)CC3)ncn21	/	/	-2	/	/
CCN(C(=O)CSc1nnc(-c2cccnc2)n1Cc1ccco1)c1ccccc1C	/	/	-5	/	/
COc1ccc(N2C(=O)c3cccc4c(N(C)CCO)ccc(c34)C2=O)cc1	-9	7	-1	-13	155*
COc1ccc(OCCn2c(C)c(/C=N/n3cnnc3)c3ccccc32)cc1	12	0	/	4	26
Cc1[nH]nc2c1C(c1ccc3c(c1)OCO3)N(Cc1ccccc1)C2=O (centres undefined)	/	/	2	/	/
COC(=O)[C@]12C[C@H](CC(=O)NCCCCc3ccccc3)C(=O)N(CCC3=CCCCC3)C1=C[C@H](C(C)(C)C)O[C@@H]2C	/	/	-2	/	/
Cc1cccc2cc(/C=N/Nc3ccc(C(=O)O)cc3)c(Cl)nc12	22	2	1	5	-32
CN(C(=O)[C@@H](C1CC1)[C@@H](O)c1ccc2ccccc2c1)c1ccccc1	/	/	13	/	/
CC(=O)c1ccc(N2CCN(C(=S)Nc3cccc(F)c3)CC2)cc1	35*	-17	6	3	-4
Cc1nc(N2CCCCC2C)c2nnn(Cc3ccccc3)c2n1 (centres undefined)	/	/	2	/	/
Cc1ccc2nc(-c3ccc(N4C(=NC(=O)CCC(=O)O)SC5CS(=O)(=O)CC54)cc3)sc2c1 (centres undefined)	11	0	/	66*	-7
COc1ccc(/C=C(\CC(=O)O)c2nc3ccccc3s2)cc1O	18	-2	19	2	16
Cc1noc(NS(=O)(=O)c2ccc(NC(=O)c3nn(-c4ccc(F)cc4)ccc3=O)cc2)c1C	32*	11	4	-1	3
COC(=O)C12CCc3c(ccc4cc(OC)ccc34)C1=CC(=O)C2 (centres undefined)	45*	/	-334	+	7
COC(=O)[C@]12C[C@H](CC(=O)N3CCCC3)C(=O)N(CCc3ccc(OC)c(OC)c3)C1=C[C@H](COCc1ccccc1)O[C@@H]2C	/	/	-4	/	/
CN(C)c1ccc(/C=N/NC(=O)CSc2ccccn2)cc1	60*	18	11	1	5
COc1ccccc1N1CCN(N=Cc2ccccc2Br)CC1	/	/	10	/	/
CCC(=O)N1N=C(c2ccc(NS(C)(=O)=O)cc2)CC1c1ccc(C)cc1 (centres undefined)	17	1	-187	+	5
COC(=O)[C@]12C[C@H](CC(=O)N3CCOCC3)C(=O)N(Cc3ccco3)C1=C[C@H](C(C)(C)C)O[C@@H]2C	/	/	10	/	/
O=C(NCc1ccccc1)c1ccc(-c2cn[nH]c2)c2ccoc12	10	/	-6	32*	/
SMILES	GDH-TPI counter	Mtb bLac sens	CCHF vOTU inh	FBA Mtb inh	MazF activator
CN(C)CCN=Cc1c(O)n(Cc2ccc3c(c2)OCO3)c(=O)c2ccccc12	5	3	-11	15	5
O=C(N/N=C/c1ccc[nH]1)c1cc2ccccc2cc1O	37*	88	16	-2	4
O=C(Nc1nc2ccccc2n1CCN1CCOCC1)c1cn(-c2ccccc2)nc1-c1ccccc1	42*	1	14	1	-1
CN(Cc1ccccc1)C(=O)OCc1cn(Cc2ccccc2)nn1	/	/	0	/	/
COc1ccc2ccccc2c1C=NNC(=O)CN1CCN(Cc2ccccc2)CC1	/	/	4	/	/
COCCNC(=O)[C@H](C)[C@H]1C[C@]1(C)[C@H](NC(=O)OCc1ccccc1)c1ccccc1	2	-3	11	168*	-2
O=c1[nH]ncc(N/N=C\c2ccc(O)cc2O)c1Cl	38*	-4	14	2	1
c1cncc(Nc2c3ccccc3nc3ccccc23)c1	10	3	-31	40*	-1
CCOC(=O)c1[nH]c2ccc(OC)cc2c1NC(=O)NC(C)C	2	4	-23	35*	2
CN(C)c1nc(N)c([N+](=O)[O-])c(NCc2ccccc2)n1	42*	2	3	0	18
O=C(Cn1c(-c2cncs2)nc2ccccc21)NC1CCCCC1	/	/	-3	/	/
CCC(Sc1nc2ccsc2c(=O)n1Cc1ccc(C(=O)O)cc1)C(=O)Nc1cc(Cl)ccc1C (centres undefined)	-4	/	8	1	-4
COC(=O)C1=C(C)N(Cc2cccc(C(F)(F)F)c2)C(=NCc2cc(OC)c(OC)c(OC)c2)NC1c1ccccc1 (centres undefined)	/	/	16	/	/
BrC(/C=N/Nc1nc(N2CCOCC2)nc(N2CCOCC2)n1)=C/c1ccccc1	41*	8	16	2	3
CN(C)c1cc[n+](CC(=O)c2ccc(OC(F)F)cc2)cc1	-15	-5	1	-3	-1
COc1ccc(S[C@]2(C(=O)N3CCN(c4ncccn4)CC3)CC(=O)N(C(=O)c3ccccc3)[C@@H]2c2ccc(OC)cc2)cc1	/	/	-4	/	/
COc1ccc(/C=N/N=C/c2ccc(OC)c(O)c2)cc1O	50*	-7	27	-2	11
CCCCC1S/C(=N/N=C/c2ccco2)NC1=O (centres undefined)	19	7	10	1	-6
CN(C)CCCNc1nc(N)c([N+](=O)[O-])c(NCc2ccccc2)n1	41*	-7	3	1	4
O=C1C(=Cc2cccn2-c2ccccc2)C(=O)c2ccccc21	-1	-4	-1	-10	242*
CCOC(=O)c1sc(=S)n(C)c1NC(=O)c1ccccc1	36*	5	8	-2	14
O=c1c(O)c(-c2cc(O)c(O)c(O)c2)oc2cc(O)cc(O)c12	32*	9	16	-3	-33
CC(C)OP(=O)(O)C(C)NC(=O)OCc1ccccc1 (centres undefined)	/	/	-5	/	/
COc1ccc(-c2nnc(SCC(=O)NN=C(C)c3cccc4ccccc34)n2-c2ccc(C)cc2)cc1	/	/	6	/	/
